Screening data deposited in PubChem by The Scripps Research Institute Molecular Screening Center.
Compounds with a hit are over-represented: about 2.5% of the library has one in this group of screens.
ULK1 primary = inhibitors of human ULK1 kinase. O75385. AID 1259251. AlphaScreen Atg13 phosphorylation by ULK1, luminescence. actives 1.9% (n = 30,000). inhibition, % at 5.96 µM; in the data active = inhibition above about 43%;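 also: 0% = median of compound wells and 100% = no enzyme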
ASK1 inh = human ASK1 kinase inhibition, primary screen | actives 0.99% (n = 22,000) | inhibition, % at 7.44 µM | AlphaScreen MKK6 phosphorylation by ASK1, luminescence | Q99683; in the data active = inhibition above about 35%;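 also: 0% = median of compound wells and 100% = no enzyme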
Target sequence (Q99683 whole entry, looked up): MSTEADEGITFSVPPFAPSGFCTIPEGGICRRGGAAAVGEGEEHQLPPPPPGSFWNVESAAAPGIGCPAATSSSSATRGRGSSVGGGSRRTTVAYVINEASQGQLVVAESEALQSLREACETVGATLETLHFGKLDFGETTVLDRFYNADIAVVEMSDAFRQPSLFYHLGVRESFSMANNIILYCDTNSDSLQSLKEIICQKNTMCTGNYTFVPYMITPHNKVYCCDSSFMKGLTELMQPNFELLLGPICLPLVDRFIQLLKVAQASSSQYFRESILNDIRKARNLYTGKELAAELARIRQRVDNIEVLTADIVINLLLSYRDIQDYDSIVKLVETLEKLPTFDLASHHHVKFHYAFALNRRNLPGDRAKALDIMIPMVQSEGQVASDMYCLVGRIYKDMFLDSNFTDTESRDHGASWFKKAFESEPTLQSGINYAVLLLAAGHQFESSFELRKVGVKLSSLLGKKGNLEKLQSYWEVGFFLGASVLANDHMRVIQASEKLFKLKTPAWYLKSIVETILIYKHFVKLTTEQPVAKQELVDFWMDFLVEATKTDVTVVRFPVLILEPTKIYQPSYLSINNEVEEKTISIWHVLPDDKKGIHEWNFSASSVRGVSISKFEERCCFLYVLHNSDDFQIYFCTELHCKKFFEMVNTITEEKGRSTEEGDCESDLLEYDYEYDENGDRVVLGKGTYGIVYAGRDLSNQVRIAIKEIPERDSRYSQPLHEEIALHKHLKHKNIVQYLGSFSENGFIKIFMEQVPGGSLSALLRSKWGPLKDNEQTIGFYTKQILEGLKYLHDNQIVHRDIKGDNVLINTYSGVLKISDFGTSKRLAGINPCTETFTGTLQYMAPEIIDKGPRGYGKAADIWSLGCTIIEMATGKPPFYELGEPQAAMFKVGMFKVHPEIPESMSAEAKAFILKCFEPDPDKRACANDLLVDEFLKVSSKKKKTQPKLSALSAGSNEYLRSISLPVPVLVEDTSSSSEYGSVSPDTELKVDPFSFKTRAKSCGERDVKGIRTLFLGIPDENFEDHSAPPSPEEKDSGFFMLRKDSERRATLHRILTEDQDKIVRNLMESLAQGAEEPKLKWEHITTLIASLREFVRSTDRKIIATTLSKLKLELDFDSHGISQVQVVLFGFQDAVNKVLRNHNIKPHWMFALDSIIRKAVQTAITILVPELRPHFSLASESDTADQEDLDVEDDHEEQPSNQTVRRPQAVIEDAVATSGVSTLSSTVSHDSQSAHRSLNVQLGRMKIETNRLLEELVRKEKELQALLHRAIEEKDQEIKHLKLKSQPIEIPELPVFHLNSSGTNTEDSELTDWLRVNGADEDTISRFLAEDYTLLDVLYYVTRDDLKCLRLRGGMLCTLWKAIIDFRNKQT
Active calls of the source: *; . = no result shown; ! = a repeat was not active.

SMILES	ULK1 primary	ASK1 inh
CC(=O)Nc1ccc(Nc2cc(NCCN3CCOCC3)ncn2)cc1	-12	-18
CN(C)c1cccc(Nc2ccc(-n3cc(CC(=O)NCCCN4CCCC4=O)c4ccccc43)nn2)c1	16	9
Cc1noc(C)c1-c1ccc(C(=O)NCCCN2CCCC2=O)s1	-2	-5
O=C1CCCN1CCn1cnc2c(Nc3ccccc3)nc(N3CCOCC3)nc21	12	-4
O=C(NC1CCN(CC2CCCCCCC2)CC1)[C@H]1CCCN1Cc1ccccc1	-10	-21
O=C(Nc1ccc(N2CCOCC2)cc1)c1cccc(Nc2ccc(-n3ccnc3)cc2)c1	44*	14
c1ccc(Nc2cc(Nc3ccncc3)ncn2)cc1	61*	20
COc1ccc(CCNc2ccnc(NCCN3CCOCC3)n2)cc1	-6	-25
CCCNC(=O)c1ccc2nc(Br)sc2c1	14	-8
Cn1cc(-c2nc(Nc3ccc(N4CCOCC4)cc3)ncc2F)cn1	20	-22
COc1ccc(CCNc2nc(Nc3ccc(C(F)(F)F)cc3)nc3c2ncn3-c2ccsc2)cc1	-1	10
COc1cccc(C(=S)N2CCCCC2)c1	-2	.
O=C1CCCN1CCn1cnc2c(NCCO)nc(N3CCN(Cc4ccc5c(c4)OCO5)CC3)nc21	-9	3
O=C(NC1CC1)c1cccc(-c2ccc(N3CCOCC3)nc2)c1	1	-5
Oc1cc(O)c2c(c1)O[C@H](c1ccc(O)c(O)c1)[C@@H](O)C2	53*	.
CC(=O)Nc1ccc(NC(=O)c2cccc(N3CCOCC3)c2)cc1	6	-24
O=S(=O)(O)c1ccccc1O	-3	.
COc1cc(Nc2nc(Nc3ccccc3)ncc2C)cc(OC)c1OC	62*	15
NC(=O)c1ccc(Nc2ncc(Cl)c(-c3ccccc3)n2)cc1	31	9
Nc1cccc(-c2nc3ccc(C(=O)NCCc4ccc(O)cc4)cc3s2)c1	14	18
O=C(O)CN1C(=O)/C(=C/c2cc([N+](=O)[O-])ccc2O)SC1=S	6	.
COc1cccc(COC(=O)Nc2ccc(-c3cn[nH]c3)cc2SCCC(=O)N(C)C)c1	-3	-2
CS(=O)(=O)Nc1ccc(-c2ccnc(Nc3ccc(-n4cncn4)cc3)n2)cc1	67*	7
CCc1c[nH]c2ncnc(-c3ccc(NC(=O)Nc4cccc(C(=O)NC(C)C)c4)cc3)c12	16	18
COc1cc(Nc2nc(Nc3ccc4c(c3)OCO4)c3[nH]cnc3n2)cc(OC)c1OC	52*	6
SMILES	ULK1 primary	ASK1 inh
CNC(=O)c1cncnc1Nc1cc(NC(=O)Cc2ccc(OC)cc2)ncc1C(F)(F)F	15	26
CC(=O)Nc1ccc(Nc2nc(NC3CCC(O)CC3)nc3c2ncn3-c2ccsc2)cc1 (centres undefined)	44*	21
OCC1CCCN1c1nc(Nc2ccc(N3CCOCC3)cc2)c2ncn(-c3ccccc3)c2n1 (centres undefined)	61*	-37
CNC(=O)c1ccccc1Nc1cc(Nc2ccc(N3CCN(C)CC3)cc2OC)ncc1C(F)(F)F	91*	19
CC(C)N1CCN(c2ncn(-c3ccc(Nc4ncc5ccc(-c6cnn(C)c6)c(Cl)c5n4)cc3)n2)CC1	91*	-16
CC(=O)Nc1ccc(Nc2nc(Nc3ccncc3)nc3c2ncn3C(C)C)cc1	66*	7
CC(=O)Nc1ccc(Nc2nc(Nc3ccc(N4CCOCC4)cc3)nc3c2ncn3C2CCCCC2)cc1	48*	8
O=C1CCCN1CCCNc1cc(NCc2nc3ccccc3[nH]2)ncn1	3	-4
NC(=O)c1ccccc1Nc1cc(Nc2ccc(-n3cnc(N4CCOCC4)n3)cc2)ncc1C(F)F	51*	-21
COc1cccc(OCc2nc3ccc(-c4ccnc(N)n4)cc3[nH]2)c1	62*	10
CCCCCCCCCCCCCCCC[N+](C)(C)Cc1ccccc1	48*	.
NC(=O)c1ccccc1Nc1nc(Nc2ccc(N3CCOCC3)cc2F)ncc1Cl	83*	-81
COc1ccc(-c2cnc(SCC(=O)Nc3ccc(C)cc3)n2C)cc1	1	.
Cc1ncn(-c2ccc(Nc3ncc4cccc(-c5cnn(C(C)C)c5)c4n3)cc2)n1	66*	-10
O=C(Cc1ccccc1)Nc1cc(-c2ccnc(Nc3ccc(N4CCOCC4)cc3)c2)nn1CCc1ccccc1	-14	18
c1ccc(OCCNc2cc(-c3ccc(N4CCOCC4)nc3)ncn2)cc1	3	0
O=C(c1cccc(Nc2ccc3[nH]ncc3c2)n1)N1CCOCC1	48*	-1
FC(F)(F)c1cnc(Nc2ccc(N3CCOCC3)cc2)cc1Nc1cc(C2CC2)[nH]n1	80*	25
O=C(Nc1ccc(N2CCOCC2)cc1)c1cccc(-n2cc(NC(=O)C3CCc4ccccc43)cn2)c1 (centres undefined)	-18	-5
O=C1CCCN1CCCNc1nc(Nc2ccncn2)nc2nc[nH]c12	-6	-2
O=C(NCCCN1CCOCC1)c1cccc(-n2ncc3cc(Nc4ccc(F)cc4)ccc32)c1	-51	9
CCCCC(=O)Nc1c(C)nc2ccc(C)cn2c1=O	-4	.
Cc1cnc(-c2c(C)noc2C)nc1NCc1ccccc1	-5	-17
COc1cc2nc(Nc3ccccc3)nc(Nc3ccc(NC(C)=O)cc3)c2cc1OC	-5	3
Nc1c(N=Nc2ccc(-c3ccc(N=Nc4cc(S(=O)(=O)O)c5ccccc5c4N)cc3)cc2)cc(S(=O)(=O)O)c2ccccc12	56*	.
SMILES	ULK1 primary	ASK1 inh
O=C1CCCN1CCCNc1nc(Nc2ccc(-n3ccnc3)cc2)nc2nc[nH]c12	58*	-38
O=C(NCc1ccccc1)c1cccc(NCCCN2CCCC2=O)c1	54*	-6
COc1cc2nc(Nc3ncccn3)nc(Nc3ccc(N4CCOCC4)cc3)c2cc1OC	-7	-1
CCCCNC(=O)c1ccc(Cl)cc1O	43*!	.
Cn1cc(-c2ccc3cnc(Nc4ccc(-n5cnc(C(C)(C)C)n5)cc4)nc3c2)cn1	10	-3
CS(=O)(=O)Nc1ccc(-c2ccnc(Nc3ccc(-n4ccnn4)cc3)n2)cc1	66*	-28
Cc1cnc(Nc2cccc(N(C)C)c2)nc1Nc1ccc(N2CCOCC2)cc1	37	23
CC(=O)c1cccc(-c2nc(C)cc(Nc3ccccc3)n2)c1	-11	-19
c1ccc(CN2CCC(Nc3nccc(Nc4ccc(N5CCOCC5)cc4)n3)CC2)cc1	14	16
CCCNc1ncnc2nc(N3CCCC(C(=O)N(CC)CC)C3)[nH]c12 (centres undefined)	-7	-10
Cc1nc(C)n(-c2ccc(Nc3cc(-c4cnn(C)c4)ccn3)cc2)n1	7	-12
O=C1c2c(O)cccc2Cc2cccc(O)c21	60*!	.
NC(CO)C(=O)O (centres undefined)	2	.
Cc1cc(Nc2ccc(OCCN3CCCCC3)cc2)nc(-c2cccc(OC(F)(F)F)c2)n1	-23	-12
N#Cc1c(N)sc(=S)c2c1CCN(Cc1ccccc1)C2	75*	.
O=C(Nc1cnn(-c2cccc(C(=O)Nc3ccc(N4CCOCC4)cc3)c2)c1)Nc1ccccc1Cl	3	2
COc1ccc2nc(Cl)c(CN3CCOc4ccc(-c5ccncc5)cc43)cc2c1	3	12
NC(=O)c1ccccc1Nc1cc(NC(=O)Cc2ccc(F)c(F)c2)ncc1C(F)(F)F	19	-21
COc1ccc(-c2nc(Nc3ccc(Oc4ccccc4)cc3)nc(OC)n2)cn1	7	0
Cc1ncc(COP(=O)(O)O)c(C=O)c1O	-13	.
CN(C)c1ccc(C(=C2C=CC(=[N+](C)C)C=C2)c2ccccc2)cc1	9	.
COc1ccc(N2CCOCC2)cc1Nc1cc(Nc2ccccn2)c(C(F)(F)F)cn1	17	20
